# Source: PubChem
# CYP2C9 inh: blockers of cytochrome P450 2C9 activity – biochemical, luminescence, ADME assay, primary screen | CYP2C9 Supersomes, luciferin-H conversion | P11712 | inhibition, % at 5 µM | 96,000 compounds, 20% hits;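 active = blocking of liver enzyme CYP2C9 beyond about 50% at 5 µM, limit read from the data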
# CYP2C9 act: human CYP2C9 activators, primary screen, biochemical, luminescence. recombinant CYP2C9, luciferin-H conversion; hits give high values; factor 1 = untreated enzyme, 0 = blocked. 96,000 compounds, 1.4% hits. activation factor at 5 µM;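 active = activation factor of 2 or more for CYP2C9 at a 5 µM dose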;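 also: 0 = sulfaphenazole-blocked wells and 1 = vehicle-only wells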
# CYP2C19 activ: human CYP2C19 activators, primary screen, biochemical, luminescence; Cytochrome P450 2C19 (Homo sapiens), P33261; recombinant CYP2C19, luciferin-H EGE luminescence; hits give high values; 0 = fully inhibited enzyme, 1 = untreated enzyme; activation factor at 5 µM; 96,000 tested, under 10 active;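 active = activation factor of at least 2 at 5 µM in the primary screen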;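 also: 0 = wells with 2.5 mM tranylcypromine and 1 = vehicle-only wells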
# Target sequence (P33261 whole entry, looked up): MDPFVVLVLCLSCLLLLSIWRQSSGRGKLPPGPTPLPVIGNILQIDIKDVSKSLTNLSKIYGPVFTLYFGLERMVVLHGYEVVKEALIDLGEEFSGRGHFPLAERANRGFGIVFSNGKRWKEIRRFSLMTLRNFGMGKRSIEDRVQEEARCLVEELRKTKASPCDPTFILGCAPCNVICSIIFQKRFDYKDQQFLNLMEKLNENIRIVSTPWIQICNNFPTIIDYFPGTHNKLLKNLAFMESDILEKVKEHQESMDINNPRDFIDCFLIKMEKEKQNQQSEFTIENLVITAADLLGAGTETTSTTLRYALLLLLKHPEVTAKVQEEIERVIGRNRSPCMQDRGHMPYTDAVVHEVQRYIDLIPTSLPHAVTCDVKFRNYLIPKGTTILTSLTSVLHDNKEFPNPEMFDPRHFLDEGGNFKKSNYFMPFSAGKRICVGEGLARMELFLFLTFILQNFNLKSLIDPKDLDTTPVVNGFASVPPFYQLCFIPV
# CYP2C19 inh: blockers of cytochrome P450 2C19 activity – biochemical, luminescence, ADME assay, primary screen. P33261. CYP2C19 Supersomes, luciferin-H EGE luminescence, 30 min. inhibition, % at 5 µM. 96,000 compounds, 21% hits;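 active = CYP2C19 inhibition above a set limit at 5 µM in the primary screen, cut at about 50% in these data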;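 also: plate controls were negative control wells for no effect and 2.5 mM tranylcypromine positive control for full effect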
# PLK1 kinase inh: human PLK1 kinase inhibitors, primary screen, biochemical, TR-FRET; recombinant PLK1 kinase, TR-FRET peptide phosphorylation; inhibition, % at 10 µM; 97,000 compounds, 0.53% hits; AID 619, 2007;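 active = inhibition of 50% or more in the single-concentration screen; inactive = inhibition below 50%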;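 also: 0% = DMSO max control and 100% = H-89 dihydrochloride min control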
# Plk1 PBD FP: Plk1 polo box domain binding inhibitors, primary screen, biochemical, fluorescence polarization; Serine/threonine-protein kinase PLK1 (Homo sapiens), P53350; Plk1 PBD phosphopeptide binding; inhibition, %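 (tested at about 20 µM)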; 97,000 compounds, 0.13% hits; in the data active = inhibition above about 34%, passing the limit was not always enough
# * = called active by the depositor; · = no result shown. Only some compounds are listed: those with a hit (about 28% of all), similar ones and a draw of the others.
SMILES,CYP2C9 inh,CYP2C9 act,CYP2C19 activ,CYP2C19 inh,PLK1 kinase inh,Plk1 PBD FP
CCOC(=O)c1oc2ccc(S(=O)(=O)n3nc(-c4ccccc4)cc3N)cc2c1C,98*,0,0.7,31,-26,16
O=C(O)c1cccc(-c2nnn(Cc3ccccc3Cl)n2)c1,·,·,·,·,0,19
COc1ccc(N2CCN(C(=O)C(C)(C)Oc3ccc(Cl)cc3)CC2)cc1,90*,0.1,0.3,74*,-13,-1
Cc1noc(C)c1C(=O)OCC(=O)c1c[nH]c2ccccc12,88*,0.1,0.1,91*,-7,-20
COc1cccc(CNc2nc3nc(C)cc(C)n3n2)c1,-61,1.6,0.7,29,0,-6
O=c1c2c(nc3nc(Cc4ccccc4)[nH]n13)CCC2,39,0.6,0.9,8,-13,-5
COC(=O)CSc1nc2ccc(C)cc2[nH]1,-3,1,1,4,-1,-9
COc1ccccc1NS(=O)(=O)c1cc(C(=O)NCc2ccco2)ccc1C,28,0.7,0.4,61*,-13,-22
CSc1nnc(-c2cnccn2)n1CCCN1CCCC1=O,4,1,1,0,·,·
CCN(CC)S(=O)(=O)c1csc(C(=O)OCC(=O)c2ccccc2)c1,·,·,·,·,-8,-16
COc1ccc2c(C)cc(N3CCN(c4ccc(F)cc4)CC3)nc2c1,-126,2.3*,0.2,83*,-3,7
CCn1c(SCc2nc3ccccc3nc2C)nnc1-c1cccs1,-8,1.1,0.1,93*,-8,21
CC(C)(C)NCC1(CO)SC(N)=NC1=O (stereo not drawn),-18,1.2,1.1,-10,-6,-7
CCOc1ccc(-c2nnn(CC(=O)NCc3ccco3)n2)cc1,19,0.8,0.8,23,-8,8
CCN=C(N/N=C/c1ccc([N+](=O)[O-])cc1)SC,27,0.7,0.6,43,-19,-15
COc1ccc(CCNC(=O)c2cnc3n(c2=O)CCS3)cc1OC,·,·,·,·,-14,18
C=CCOc1c(Cl)cc(CNc2ccc(N(C)C)cc2)cc1OC,72*,0.3,0,96*,3,10
COC(=O)c1ccc(NS(=O)(=O)c2cc(C)ccc2OC)cc1,55*,0.4,0.9,13,-15,0
CCc1cccc2c(C(=O)COC(=O)c3c(C)noc3C)c[nH]c12,7,0.9,0.9,11,-15,-15
O=C(CC(SCCO)c1ccc2c(c1)OCO2)c1ccco1 (stereo not drawn),72*,0.3,0,98*,40,9
CCCc1nc2ccccc2c(C(=O)OC2CCOC2=O)c1CC (stereo not drawn),65*,0.3,0.5,53*,-5,-3
COc1cc(Br)cc2cc(C(=O)N3CCCCC3C)c(=O)oc12 (stereo not drawn),8,0.9,0.9,8,-10,-10
CCCCC(=O)Nc1ccc(NC(=O)c2cccs2)cn1,·,·,·,·,-4,-3
Cc1cccc(-c2noc(CN(C(C)C)S(=O)(=O)c3ccc(F)cc3)n2)c1,-14,1.1,0.7,27,-3,21
O=C(C1CC2CCC1C2)N1CCN(Cc2ccc3c(c2)OCO3)CC1 (stereo not drawn),40,0.6,0.4,58*,-10,-16
SMILES,CYP2C9 inh,CYP2C9 act,CYP2C19 activ,CYP2C19 inh,PLK1 kinase inh,Plk1 PBD FP
COc1ccc(OCCCn2c(=O)oc3ccccc32)cc1,·,·,·,·,-5,9
NS(=O)(=O)c1cccc(NC(=O)Cn2cnc3ccccc3c2=O)c1,39,0.6,1,3,-5,-7
Cc1ccc(S(=O)(=O)Nc2cc(NC(=O)CN3CCOCC3)ccc2Cl)cc1,86*,0.1,0.7,33,-4,-7
COc1ccc(NC(=O)c2ccc3snnc3c2)cc1,·,·,·,·,-9,5
Cc1ccc(C(=O)N2CCC(C)CC2)cc1C,·,·,·,·,-10,-23
COc1ccc(C(O)Cc2nc3ccccc3n2C)cc1OC (stereo not drawn),·,·,·,·,-9,-13
COc1ccc(OCCC(=O)Nc2cc(C)on2)cc1,29,0.7,0.4,63*,-1,22
Brc1ccc(-c2nc(N/N=C/c3cccnc3)c3ccccc3n2)cc1,64*,0.4,0.6,43,-12,-12
Cc1cccc(N2CCN(C(=O)NCc3ccc(Cl)cc3)CC2)c1,·,·,·,·,-10,9
Cc1nc2ccc(S(=O)(=O)N(C)CC(=O)N3CCc4ccccc43)cc2s1,-33,1.3,0.8,20,5,14
CN(C)S(=O)(=O)c1cccc(C(=O)C2=C3SC=C(c4ccccc4)N3CC2)c1,1,1,1,3,-16,23
CCOc1cc2c3c(c1)C1(Nc4ccccc4S1)C(=O)N3C(C)(C)CC2C (stereo not drawn),100*,0,0.1,88*,-6,-7
N=c1n(CCN2CCCCC2)c2ccccc2n1CC(O)c1ccc(Cl)c(Cl)c1 (stereo not drawn),82*,0.2,0.5,50,63*,-13
CNC(=O)C1CC(=O)N(c2ccc(C)cc2)C1 (stereo not drawn),2,1,0.7,30,-2,-21
COc1ccc(-n2c(=O)cc(N3CCN(c4ccccc4OC)CC3)[nH]c2=O)cc1,-19,1.2,1.2,-18,·,·
Cc1ccc(S(=O)(=O)c2c(C)nn(C(C)(C)C)c2OC(=O)c2cccs2)cc1,90*,0.1,0.1,94*,0,-3
COc1ccc(OCCC(=O)NC2=NCCS2)cc1,-18,1.2,0.2,76*,-9,-1
COc1ccc(-c2nnc3sc(-c4ccco4)nn23)cc1OC,11,0.9,0.9,12,-3,-9
COc1c(S(=O)(=O)N2CCN(c3ccc(F)cc3)CC2)ccc(Cl)c1Cl,14,0.9,0.4,61*,-5,-8
CC(C)OC(=O)c1nn2c(C(F)(F)F)cc(-c3ccc(Br)o3)nc2c1Br,30,0.7,1,5,1,-6
Cc1ccc(Oc2nnc(-c3ccccc3)c3ccccc23)cc1,58*,0.4,0.9,8,-15,12
Cc1ccc(-c2nc(CSCC(=O)N3CCN(c4ccccn4)CC3)c(C)o2)cc1,-60,1.6,0.7,29,-14,-23
COc1ccc(Cl)cc1NC(=O)CSc1nnc(-c2ccncc2)n1CC1CCCO1 (stereo not drawn),49,0.5,0.4,60*,-8,-1
Cc1ccc(S(=O)(=O)c2c(N)n(CCC(C)C)c3nc4ccccc4nc23)cc1,48,0.5,0.6,43,-10,4
